Unmarked numbers belong to inactive results. Records with an inconclusive call do not appear. Activity calls are given as the source filed them. Calls come from the whole dose curve; as a rule, active = well fitted curve in the direction sought with a large enough effect; inconclusive = small, poorly fitted or top-dose-only effect, or another doubt; inactive = no such curve, though single readings can be large; an effect the other way counts as inactive or inconclusive.

Experiment [1] has as its target Glutathione peroxidase 1 (Homo sapiens) (UniProt P07203). Put plainly: Primary qHTS Assay for Inhibitors of Recombinant Selenoprotein Glutathione Peroxidase 1 (GPX1) (AID 1845191). Note: nearly all actives have a fitted effect of over 65% in size. A digest of the protocol: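 GR-coupled readout: NADPH consumption tracked by fluorescence, ex 340/em 450 nm, at t=0 and after 15 min at RT. Final mix 10 nM GPX1, 1 mM GSH, 0.5 mM CHP, 0.5 mM NADPH, 100 nM GR, 0.01% BSA, following 30 min enzyme–compound preincubation.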
In general terms: Quantitative high-throughput screening tests each substance at several concentrations.

Experiment [2] concerns the target Phospholipid hydroperoxide glutathione peroxidase GPX4 (Homo sapiens) (UniProt P36969). Kind of experiment: Primary qHTS Assay for Inhibitors of Recombinant Selenoprotein Glutathione Peroxidase 4 (GPX4) (AID 1845192). Note: nearly all actives have a fitted effect of over 65% in size. The procedure, abridged: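 Steps: GPX4 plus compound, 30 min RT; add GR/GSH/NADPH master mix; start with cumene hydroperoxide; read 340/450 nm fluorescence at 0 and 15 min. Finals were 200 nM GPX4, 1 mM GSH, 0.5 mM CHP, 0.5 mM NADPH, 100 nM GR.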

In experiment [3] the target is Luciferin 4-monooxygenase (Photinus pyralis) (UniProt P08659). Kind of experiment: Primary firefly luciferase (FLuc) qHTS assay for identification of artifact compounds. (AID 1845220). Note: nearly all actives have a fitted effect of over 60% in size. Note: potency is the fitted concentration of half-maximal effect. A digest of the protocol:
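Enzymatic FLuc inhibition assay: compounds pre-exposed to luciferin/ATP (10 uM each) for 15 min, then purified P. pyralis enzyme at 10 nM added. Read-out: luminescence at 5 min.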

In experiment [4] the test system is Nanoluciferase (engineered Oplophorus gracilirostris luciferase). Put plainly: Primary Nanoluciferase (NLuc) qHTS assay for identification of artifact compounds. (AID 1845222).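 Note: NLuc secreted into diluted conditioned medium of S16 cells; series mostly up to about 54 µM.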 The procedure, abridged: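 S16 cell supernatant NLuc, 1:55; cpds qHTS; 15 min RT dark; Nano-Glo substrate 1:100, 5 min; luminescence; Hill fit of % inhibition.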
Experiment [5] is described as follows: Primary redox qHTS assay for identification of artifact compounds. (AID 1845223). The procedure, abridged:
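Redox-cycling detection via DTT (250 uM final) oxidation coupled to Amplex Red (25 uM)/HRP (250 mU/mL) in HBSS. 15 min preincubation plus 30 min after DTT, room temperature. Ex/Em 525/598 nm; 4-parameter Hill fit against DMSO and 10 uM DA3003.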

Chain of Glutathione peroxidase 1 (Homo sapiens) (P07203 whole entry, looked up): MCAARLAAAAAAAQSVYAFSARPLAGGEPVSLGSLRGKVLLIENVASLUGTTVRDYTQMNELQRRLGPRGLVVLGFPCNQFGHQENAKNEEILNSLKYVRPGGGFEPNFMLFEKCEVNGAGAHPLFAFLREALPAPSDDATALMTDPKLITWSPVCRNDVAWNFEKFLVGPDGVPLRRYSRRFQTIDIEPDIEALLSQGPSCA
Chain of Phospholipid hydroperoxide glutathione peroxidase GPX4 (Homo sapiens) (P36969 whole entry, looked up): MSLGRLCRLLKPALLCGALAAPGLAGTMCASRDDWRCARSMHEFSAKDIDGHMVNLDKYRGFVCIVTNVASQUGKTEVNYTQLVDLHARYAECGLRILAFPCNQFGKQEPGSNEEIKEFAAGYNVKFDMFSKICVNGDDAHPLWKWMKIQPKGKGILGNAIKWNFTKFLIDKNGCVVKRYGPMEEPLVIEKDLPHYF

For `O=C(OCC1=CC(O)C2C=CO[C@@H](O[C@@H]3O[C@H](CO)[C@@H](O)[C@H](O)[C@H]3O)C12)c1ccccc1` (stereo not given in full), the Potency entry in experiment [1], in experiment [2], in experiment [3], in experiment [4] and in experiment [5] was “inactive” throughout.

On to `CC/C=C\[C@H](O)[C@H](O)C1=C(C)C(=O)[C@]2(O1)C(=O)N[C@@](OC)(C(=O)c1ccccc1)[C@@H]2O`, for which the Potency result in experiment [1], in experiment [2], in experiment [3], in experiment [4] and in experiment [5] was “inactive” in each case.

For the compound `Cn1c(=O)cc(N2CCCC(N)C2)n(Cc2cc(F)ccc2C#N)c1=O` (stereo not given), the Potency result in experiment [1], in experiment [2], in experiment [3], in experiment [4] and in experiment [5] was “inactive” in each case.

As to `CC1=CC(=O)CC2C1(O)CCC(C)C21CC(c2ccoc2)OC1=O` (stereo not given), the Potency entry in experiment [1], in experiment [2], in experiment [3], in experiment [4] and in experiment [5] was “inactive” each time.

In the case of `C=CC(C)(C)c1[nH]c2cc3c(cc2c1CC1NC(=O)C2=CCCN2C1=O)C=CC(C)(C)O3` (stereo not given), the Potency entry in experiment [1], in experiment [2], in experiment [3], in experiment [4] and in experiment [5] was “inactive” each time.

On to `COC(=O)CC(C)(O)CC(=O)OCc1ccc(O[C@@H]2O[C@H](CO)[C@@H](O)[C@H](O)[C@H]2O)cc1` (stereo not given in full), for which the Potency entry in experiment [1], in experiment [2], in experiment [3], in experiment [4] and in experiment [5] was “inactive” in each case.

Regarding `CC1C(OC(=O)c2ccccc2)C(O)C2C(C(=O)O)=COC(OC3OC(CO)C(O)C(O)C3O)C12` (stereo not given), the Potency entry in experiment [1], in experiment [2], in experiment [3], in experiment [4] and in experiment [5] was “inactive” in each case.

Take `O=C(/C=C/c1ccccc1)OC[C@]12O[C@H]1[C@@H](O)[C@@H]1C=CO[C@@H](O[C@@H]3O[C@H](CO)[C@@H](O)[C@H](O)[C@H]3O)[C@@H]12`: the Potency entry in experiment [1], in experiment [2], in experiment [3], in experiment [4] and in experiment [5] was “inactive” in each case.

For the compound `CC(C)O[C@@H]1O[C@H](CO)[C@@H](O)[C@H](O)[C@H]1O`, the Potency result in experiment [1], in experiment [2], in experiment [3], in experiment [4] and in experiment [5] was “inactive” in each case.

On to `CC(C)c1nc(-c2ccc(NC(=O)Nc3cccc(C(F)(F)F)c3)c3ccccc23)c2c(N)nccn12`, for which the Potency result in experiment [1], in experiment [2], in experiment [3], in experiment [4] and in experiment [5] was “inactive” in each case.

As to `COc1ccc(C(O)C(C)OC2OC(CO)C(O)C(O)C2O)cc1` (stereo not given), the Potency result in experiment [1], in experiment [2], in experiment [3], in experiment [4] and in experiment [5] was “inactive” in each case.

As for `CCC1C(=O)OC23C=C[C@@H]4C(C(=O)O)=CO[C@H](O[C@@H]12)[C@@H]43` (stereo not given in full), the Potency result in experiment [1], in experiment [2], in experiment [3], in experiment [4] and in experiment [5] was “inactive” each time.

Take `C=C[C@H]1[C@H](O[C@@H]2O[C@H](CO)[C@@H](O)[C@H](O)[C@H]2O)OC=C(C(=O)OC)[C@H]1C/C=C(/C=O)[C@@H]1C(C(=O)OC)=CO[C@@H](O[C@@H]2O[C@H](CO)[C@@H](O)[C@H](O)[C@H]2O)[C@@H]1C=C`: the Potency result in experiment [1], in experiment [2], in experiment [3], in experiment [4] and in experiment [5] was “inactive” in each case.

On to `CC(C)C1=CC2C(CC[C@]2(C)O)[C@](C)(O)CC1` (stereo not given in full), for which the Potency result in experiment [1], in experiment [2], in experiment [3], in experiment [4] and in experiment [5] was “inactive” each time.

Turning to `CC(C)/C=C1\NC(=O)C(C(C)C)n2c1nc1c(c2=O)C=CC=CO1` (stereo not given), the Potency result in experiment [1], in experiment [2], in experiment [3], in experiment [4] and in experiment [5] was “inactive” in each case.

As for `CC1C(=O)CC2C3CCC(C(=O)O)C12CC3(C)CO` (stereo not given), the Potency result in experiment [1], in experiment [2], in experiment [3], in experiment [4] and in experiment [5] was “inactive” in each case.

On to `CC(=O)C=C=C1C(C)(C)CC(O[C@@H]2O[C@H](CO)[C@@H](O)[C@H](O)[C@H]2O)CC1(C)O` (stereo not given in full), for which the Potency entry in experiment [1], in experiment [2], in experiment [3], in experiment [4] and in experiment [5] was “inactive” each time.

As to `C=CCC1=C[C@]2(OC)[C@H](C)[C@@H](c3ccc(O)c(OC)c3)O[C@]2(OC)CC1=O`, the Potency result in experiment [1], in experiment [2], in experiment [3], in experiment [4] and in experiment [5] was “inactive” in each case.

As to `C=C1CCC2C(C)(C)C(O)CCC2(C)C1CCC(C)CCOC(C)=O` (stereo not given), the Potency result in experiment [1], in experiment [2], in experiment [3], in experiment [4] and in experiment [5] was “inactive” throughout.

`COc1cc(Br)c(Nc2nc(-c3c(C)nc4ncccn34)cs2)c(Br)c1`: the Potency entry in experiment [1], in experiment [2], in experiment [3], in experiment [4] and in experiment [5] was “inactive” each time.

`C=C1C(=O)O[C@@H]2/C=C(\C)C(=O)/C=C/[C@](C)(O)C[C@@H](OC(=O)C(C)C)[C@@H]12`: the Potency result in experiment [1], in experiment [2], in experiment [3], in experiment [4] and in experiment [5] was “inactive” throughout.

`CCCCc1nc2cc(/C=C/C(=O)NO)ccc2n1CCN(CC)CC`: the Potency entry in experiment [1], in experiment [2], in experiment [3], in experiment [4] and in experiment [5] was “inactive” throughout.

Take `O=C(OC1C=C(CO)C2C(OC3OC(CO)C(O)C(O)C3O)OC=CC12)c1ccc(O)cc1` (stereo not given): the Potency result in experiment [1], in experiment [2], in experiment [3], in experiment [4] and in experiment [5] was “inactive” throughout.

Take `CCOc1cc(N2CCC(O)CC2)ccc1Nc1ncc2c(n1)N(C1CCCC1)CCC(=O)N2C`: the Potency result in experiment [1], in experiment [2], in experiment [3], in experiment [4] and in experiment [5] was “inactive” in each case.

Consider `c1cn2cc(-c3ccc4cn[nH]c4c3)nc(Nc3ccc(N4CCOCC4)cc3)c2n1`, for which the Potency result in experiment [1], in experiment [2], in experiment [4] and in experiment [5] was “inactive” throughout. Also, the Potency in experiment [3] is 53.6 nM (active).

Turning to `Cc1onc(C(=O)N2CCN(C(c3ccc(Cl)cc3)c3ccc(Cl)cc3)CC2)c1[N+](=O)[O-]`, the Potency entry in experiment [1], in experiment [2], in experiment [3], in experiment [4] and in experiment [5] was “inactive” in each case.
